Inconclusive results are not listed. The source made the active and inactive calls. Calls follow the shape of the dose curve; as a rule, active = well fitted inhibition curve with a large enough effect; inconclusive = small, poorly fitted or top-dose-only effect; inactive = no such curve, though single readings can be large or run the other way.
Assay: InCell qHTS Assay for Inhibitors of the mTORC1 Signaling Pathway in MEF (Tsc2-/-, p53-/-) Cells: Hit Validation;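 also: phospho-S6 Ser235/236 signal normalized to propidium iodide cell count per well; nearly all actives have a fitted effect of over 75% in size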
Settings: phospho-rpS6 immunofluorescence, 24 h; activity change, negative = inhibition: at 38.3 µM (top of the series)
Potency is read from the fitted curve at half-maximal effect.

Question: Which Potency does the source give for `CC(C)S(=O)(=O)c1oc(-c2ccc(F)cc2)nc1S(=O)(=O)c1ccc(F)cc1` here?
Answer: 0.927 µM (active)

Question: For `CCOc1ccc(/C=C/c2nc3ccccc3n2S(=O)(=O)c2cccc(Cl)c2)cc1`, which activity change, negative = inhibition is on record?
Answer: -100%

Question: Which Potency does the source give for `CCc1ccc(-n2c(=O)c3c4c(sc3n(CC(=O)c3ccc(F)cc3)c2=O)CCC4)cc1` here?
Answer: 9.27 µM (active)

Question: Which activity change, negative = inhibition does the source give for `COc1cc(C(=O)NC(c2ccccc2Cl)c2cc(Cl)c3cccnc3c2O)cc(OC)c1OC` (configuration not stated) here?
Answer: -100%

Question: With `COc1ccc(S(=O)(=O)N(CCc2ccccc2)CC(=O)Nc2cccc(OC)c2)cc1` as the compound, how does the activity change, negative = inhibition read?
Answer: -100%

Question: For `Cc1ccc2nc(/C(C#N)=C/c3ccc(-c4ccc(F)cc4F)o3)[nH]c2c1`, which activity change, negative = inhibition is on record?
Answer: -100%

Question: Which activity change, negative = inhibition does the source give for `COc1ccc(-c2[nH]nc3nc(-c4cc(OC)c(OC)c(OC)c4)cc(C(=O)O)c23)cc1` here?
Answer: -100%

Question: For `Cc1cc(C)c(NC(=O)c2sc3nc(C)cc(C)c3c2NC(=O)c2ccccc2)c(C)c1`, which activity change, negative = inhibition is on record?
Answer: -100%

Question: For `O=C(NCc1ccc(F)cc1)c1ccc2c(Cl)c3c(nc2c1)CCCC3`, which activity change, negative = inhibition is on record?
Answer: -100%

Question: For `CCn1c(CC2C(=O)N(C)c3ccc(Br)cc32)nc2ccccc2c1=O` (configuration not stated), which activity change, negative = inhibition is on record?
Answer: -100%

Question: With `Cc1ccc(C(C)C)c(OCC(=O)Nc2cc(-c3nc4ccccc4[nH]3)ccc2C)c1` as the compound, how does the activity change, negative = inhibition read?
Answer: -100%

Question: For `COc1cc(Cl)c(C)cc1NC(=O)C1CCN(c2nc3ccccc3n3cccc23)CC1`, which activity change, negative = inhibition is on record?
Answer: -100%

Question: For `Cc1cc(NC(=O)c2ccco2)cc(-c2nc3cc(Cl)ccc3o2)c1O`, which activity change, negative = inhibition is on record?
Answer: -4.63%

Question: Which activity change, negative = inhibition does the source give for `CC(CNC(=O)c1ccc(Nc2nc3ccccc3n3nnnc23)cc1)c1ccccc1` (configuration not stated) here?
Answer: -100%

Question: For `Nc1nnc(SCC(=O)Nc2cccc(F)c2)s1`, which activity change, negative = inhibition is on record?
Answer: -100%

Question: Which Potency does the source give for `Cc1cccc(NC(=O)c2nc(S(C)(=O)=O)ncc2Cl)c1` here?
Answer: 5.21 µM (active)

Question: With `CCC(C)NC(=O)c1sc2nc(C)c(C(=O)Nc3ccc(C)cc3C)c(-c3ccc(Cl)cc3)c2c1N` (configuration not stated) as the compound, how does the activity change, negative = inhibition read?
Answer: -100%

Question: For `CCOc1ccc(CCNCc2c(C(=O)O)n(Cc3ccc(C)cc3)c3cc(OC)ccc23)cc1`, which activity change, negative = inhibition is on record?
Answer: -100%

Question: With `Cc1c(C(=O)Nc2ccc(F)cc2F)nnn1-c1ccccc1Br` as the compound, how does the activity change, negative = inhibition read?
Answer: -100%

Question: For `O=C(Nc1ccc2nc(SCC(=O)N3CCCc4ccccc43)sc2c1)c1ccccc1F`, which activity change, negative = inhibition is on record?
Answer: -100%

Question: Which activity change, negative = inhibition does the source give for `Cc1cccc(Nc2ncc(NC(=O)c3cccc(F)c3)c(Nc3cccc(C)c3)n2)c1` here?
Answer: -100%

Question: For `COc1ccc2nc(NC(=O)c3nc(S(=O)(=O)Cc4ccccc4F)ncc3Cl)sc2c1`, which Potency is on record?
Answer: 2.33 µM (active)

Question: For `Cc1nn(CC(=O)NCc2ccccc2Cl)c(=O)c2cccn12`, which activity change, negative = inhibition is on record?
Answer: -100%

Question: With `Cc1cc(C)cc(OCC(=O)Nc2cccc(-c3nc4ccccc4[nH]3)c2)c1` as the compound, how does the activity change, negative = inhibition read?
Answer: -100%

Question: For `COc1cc(NC(=O)CSc2ccc(-c3ccccn3)nn2)cc(OC)c1`, which activity change, negative = inhibition is on record?
Answer: -100%

Question: For `CN(C(=O)CSc1nc2ccc(NC(=O)COc3ccc(F)cc3)cc2s1)c1ccccc1`, which activity change, negative = inhibition is on record?
Answer: -100%

Question: With `Cc1cc(OCC(=O)Nc2cc(-c3nc4ccccc4[nH]3)ccc2C)ccc1Cl` as the compound, how does the activity change, negative = inhibition read?
Answer: -100%

Question: With `CN1CCN(C(CNC(=O)C(=O)Nc2cccc(Cl)c2)c2ccc3c(c2)OCO3)CC1` (configuration not stated) as the compound, how does the activity change, negative = inhibition read?
Answer: -100%

Question: Which activity change, negative = inhibition does the source give for `COc1ccc(CC(=O)Nc2sc3c(c2C(=O)Nc2cccc(C)c2)CCCCC3)cc1` here?
Answer: -17.5%

Question: For `CCOC(=O)c1c(NC(=O)COc2ccc(OC)cc2)sc(C(=O)N(CC)CC)c1C`, which activity change, negative = inhibition is on record?
Answer: -100%

Question: With `Cc1ccc(C2c3c(-c4ccccc4O)n[nH]c3C(=O)N2CCc2ccccc2)cc1` (configuration not stated) as the compound, how does the activity change, negative = inhibition read?
Answer: -100%

Question: For `CCCSc1ncc(Cl)c(C(=O)Nc2ccc(S(=O)(=O)N3CCCCC3C)cc2)n1` (configuration not stated), which activity change, negative = inhibition is on record?
Answer: -100%

Question: Which activity change, negative = inhibition does the source give for `CCC1=Nc2cc(C(=O)NC3CCCC3)ccc2Sc2ccc(Cl)cc21` here?
Answer: -100%

Question: For `CCc1ccc(OCC(=O)N(Cc2ccc(C)cc2)Cc2ccco2)cc1`, which activity change, negative = inhibition is on record?
Answer: -100%

Question: With `Nc1c(C(=O)NCc2ccccc2)nnn1Cc1cccc(Br)c1` as the compound, how does the activity change, negative = inhibition read?
Answer: -100%

Question: For `Cc1ccc(CN2C(=O)c3ccccc3Sc3ccc(C(=O)NCCCN4CCOCC4)cc32)cc1`, which activity change, negative = inhibition is on record?
Answer: -100%

Question: Which activity change, negative = inhibition does the source give for `COC(=O)c1cccc(-n2c(CCC(=O)O)ccc2-c2ccc(OC)cc2)c1` here?
Answer: -100%
